# From PubChem BioAssay AID588726 (The Scripps Research Institute Molecular Screening Center, 2011)
# Among all 360,000 compounds or so, about 8,200 (2.3%) were called active. For the sample, actives were picked, then their nearest neighbours and some compounds at random. A number with no mark means an inactive call. No stated cut-off is given here; in the data, active means inhibition above about 27%; inactive means the rest.
# Target: Fructose-bisphosphate aldolase (Mycobacterium tuberculosis (strain ATCC 25618 / H37Rv)) (UniProt P9WQA3)
# Assay: M. tuberculosis aldolase activity blockers – biochemical, fluorescence, strain H37Rv, primary screen (AID 588726);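 further: 0% = vehicle and 100% = reference inhibitor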
# Conditions: purified M. tuberculosis FBA, fluorescence read-out, at 1 µM, hits give high values
# Sequence of Fructose-bisphosphate aldolase (Mycobacterium tuberculosis (strain ATCC 25618 / H37Rv)) (P9WQA3 whole entry, looked up): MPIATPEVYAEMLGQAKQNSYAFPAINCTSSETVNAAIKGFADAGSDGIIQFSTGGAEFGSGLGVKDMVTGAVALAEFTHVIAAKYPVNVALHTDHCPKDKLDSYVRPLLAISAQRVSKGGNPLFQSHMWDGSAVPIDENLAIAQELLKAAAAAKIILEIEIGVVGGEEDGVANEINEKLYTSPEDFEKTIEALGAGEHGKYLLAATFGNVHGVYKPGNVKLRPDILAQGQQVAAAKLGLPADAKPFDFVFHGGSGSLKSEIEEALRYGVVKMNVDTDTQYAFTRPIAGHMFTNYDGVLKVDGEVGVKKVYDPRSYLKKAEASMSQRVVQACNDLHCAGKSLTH
row,Compound,inhibition
1,CN1CCC2(CC1)NC(=O)NC2=O,0.25%
2,Cc1ccc(S(=O)(=O)NCc2nc3ccccc3c(=O)n2N)cc1,0.87%
3,CN1CCN(Cc2ccc(OC(F)(F)F)cc2)CC1,-3.02%
4,N#Cc1ccc(N2Cc3ccccc3/C2=N/C(=O)Nc2ccc(Cl)cc2)cc1,-0.15%
5,COCCNC(=O)C1CCN(S(=O)(=O)c2ccc3c(c2)OCCO3)CC1,-1.67%
6,CCn1c(SC)nc(O)c(C(c2ccc(OC)c(O)c2)c2c(O)nc(SC)n(CC)c2=O)c1=O,0.76%
7,COc1cc2c(cc1OC)C(C)N(S(=O)(=O)c1cnc(Cl)c(Cl)c1)CC2 (centres undefined),-4.46%
8,CCOc1ccc(S(=O)(=O)N2CCCC(C(=O)N3CCC(C(N)=O)CC3)C2)cc1Cl (centres undefined),2.08%
9,Cc1ccc(-n2c(SCC(=O)N3CCC(C(=O)O)CC3)nc3ccccc3c2=O)cc1C,-6.87%
10,CC(C)Cc1ccc(-c2cc3nc(NCc4cccc(Cl)c4)ccn3n2)cc1,14.9%
11,CCN(CC(=O)NCCc1ccccc1)S(=O)(=O)c1ccc(C)cc1,-0.83%
12,COc1ccc(C2=NS(=O)(=O)N(C)C(C(=O)N(C)Cc3ccccc3)=C2)cc1,4.86%
13,Cn1c(-c2ccc(C(=O)c3ccccc3)s2)nc2ccccc21,1.32%
14,COc1cc2c(cc1OC)C(Nc1ccc(S(N)(=O)=O)cc1)=NC(C)(C)C2,0.94%
15,CCCCNC(=O)c1onc(CSc2cccc(OC)c2)c1C(=O)O,1.62%
16,CCC(O)C1CCN(Cc2cn(-c3ccc(OC)cc3)nc2-c2cccc(F)c2)CC1 (centres undefined),23.7%
17,CCOC(=O)C1CCN(C(=O)C2CCCN(S(=O)(=O)c3ccc(OC)c(Cl)c3)C2)CC1 (centres undefined),13.8%
18,OC(c1nnc(-c2ccccc2)o1)c1cccs1 (centres undefined),-4.15%
19,COc1ccccc1NC(=O)CCC(=O)OC(C)C(=O)c1ccccc1 (centres undefined),2.76%
20,Cc1nn(-c2ccccc2)nc1C(=O)OCC(=O)N1CCCCC1C (centres undefined),31.5% (active)

row,Compound,inhibition
1,CCOC(=O)Cn1c(=O)n(Cc2ccc(OC)cc2)c(=O)c2cccnc21,99.3% (active)
2,CCC(=O)Nc1cccc(C2=NOC3(C2)C[C@@H](C(N)=O)N(C(=O)c2cc([N+](=O)[O-])cc([N+](=O)[O-])c2C)C3)c1 (some centres undefined),-2.54%
3,CCc1ccc(-c2cc(C(=O)NN3CCN(C)CC3)c3ccccc3n2)cc1,0.75%
4,O=C1CC2(CCCCC2)Oc2ccc(OCC(=O)N3CCOCC3)cc21,49.5% (active)
5,O=c1[nH]c(CN2CCOCC2)nc2scc(-c3ccccc3)c12,-0.65%
6,CC1(C)C(=O)CCC2(C)C1=CCC1C2C(=O)CC2(C)C1CCC2(O)C(=O)CO (centres undefined),1.52%
7,CCOc1ccc(CCNC(=O)COC(=O)c2c(OC)cccc2OC)cc1OCC,-0.8%
8,CCOC(=O)N1CCC(c2cc(=O)n(-c3ccccc3)[nH]2)CC1,2.04%
9,NC(=O)COc1ccc2c3c(c(=O)oc2c1)CCCCC3,114% (active)
10,O=C(O)CSc1nccn1-c1cccc(Cl)c1,3.31%
11,CCN(CC)CCn1c(N)c(S(=O)(=O)c2ccccc2)c2nc3ccccc3nc21,73.8% (active)
12,CN1C(=O)c2ccc(NC(=O)C3CCCCC3)cc2C1=O,33.2% (active)
13,Nc1c(N(CCO)C(=O)C2CCCCC2)c(=O)[nH]c(=O)n1Cc1ccccc1,5.19%
14,COc1ccc(-c2ccc(C(=O)NCCN3CCOCC3)c3occc23)c(C)c1,88.1% (active)
15,Cc1ccc(CNC(=O)c2ccccc2CCc2ccccc2)cc1,-1.34%
16,CN(C(=O)COc1ccccc1)c1nnc(-c2ccncc2)s1,53.2% (active)
17,CCc1nn(CCCC(=O)NCc2ccc(C)cc2)c(=O)c2cc3occc3n12,-0.41%
18,O=C(NCCCN1CCCC1=O)c1ccc(S(=O)(=O)Nc2ccccc2)cc1,-1.21%
19,Cc1cccc(C2c3c(n(C)c(=O)n(C)c3=O)N=C3c4ccccc4C(=O)C32)c1 (centres undefined),-1.16%
20,COc1cccc(CCNC(=O)COc2cccc3c2OC(C)(C)C3)c1,-1.69%

row,Compound,inhibition
1,CC1CCc2c(c3ccccc3[nH]c2=O)O1 (centres undefined),-0.34%
2,Cc1cc(Nc2cc(N3CCN(C)CC3)nc(Sc3ccc(NC(=O)C4CC4)cc3)n2)n[nH]1,0.5%
3,CCOC(=O)N1CCN(C(=O)COc2ccc3oc4c(c3c2)CCCC4)CC1,0.5%
4,COc1ccc(NC(=O)N2CCC3(CC2)OCCO3)c(OC)c1,-0.76%
5,O=C(CN(C(=O)c1nsc(Cl)c1Cl)c1cccc(F)c1)NC1CCCC1,0.07%
6,CC(C)(C)c1ccc(C(=O)NCCn2c(N)c(C#N)c3nc4ccccc4nc32)cc1,144% (active)
7,Cc1ccc(-c2cn3cc(C)ccc3n2)cc1,56% (active)
8,CC(=O)Nc1ccc(S(=O)(=O)N2CCC(C(=O)N[C@@H](Cc3ccccc3)C(=O)O)CC2)cc1,7.63%
9,CCCn1nc(NS(=O)(=O)c2ccccc2)c2cc3cc(C)ccc3nc21,-1.36%
10,Cc1ccc(S(=O)(=O)n2oc(=O)c(C3CCCCC3)c2N)cc1,-0.6%
11,CC1COC2C(O1)N(S(C)(=O)=O)CCN2S(C)(=O)=O (centres undefined),-0.44%
12,Cc1coc2cc3oc(=O)c(CCC(=O)O)c(C)c3cc12,16.5%
13,COc1ccc2nc(Nc3nc4cc5c(cc4s3)OCCO5)sc2c1,58.2% (active)
14,C/C(=N/NC(=O)CN1CCN(S(=O)(=O)c2ccc(Br)cc2)CC1)c1ccncc1,-1.72%
15,O=C(NCCc1ccccc1)c1c[nH]c2ccc(F)cc2c1=O,-1.25%
16,Cc1cc(C)cc(NC(=O)CCN2C(=O)c3ccccc3C2=O)c1,0.74%
17,O=C(CC[C@H]1O[C@@H](n2ccc(=O)[nH]c2=O)[C@H](O)[C@@H]1O)N[C@H](Cc1ccccc1)C(=O)NCc1ccco1,1.72%
18,Cc1ccc2c(C)c(C(=O)N3CCC(N4CCC(C(=O)NC5CC5)CC4)CC3)oc2c1,1.31%
19,Cc1ccc(NS(=O)(=O)c2c(C)[nH]c(C)c2C(=O)N2CCCCC2)c(C)c1,1.03%
